According to the supplement of paper PMC13380429:

Tested on: Vero E6 infected with SARS-CoV-2
Assay: inhibition of SARS-CoV-2 cytopathic effect; higher = more antiviral protection, active = above 15
Conditions: 48 h

Measured: inhibition of SARS-CoV-2 cytopathic effect

O=C(O)CCCCC(=O)O [adipic-acid]
inactive: 1 nM -3.52% | 8.33 nM -3% | 100 nM -0.01% | 833.33 nM -2.5% | 10000 nM -1.83%

O=C(O)Cc1sc(-c2ccccc2)nc1-c1ccc(Cl)cc1 [fentiazac]
inactive: 1 nM -0.18% | 8.33 nM -2.64% | 100 nM -1.78% | 833.33 nM 0.61% | 10000 nM 1.91%

COc1cc2c(NC3CCN(C4CCCCC4)CC3)nc(N3CCCN(C(C)C)CC3)nc2cc1OCCCN1CCCCC1
inactive: 1 nM -0.42% | 8.33 nM 1.56% | 100 nM 0.26% | 833.33 nM -2.24% | 10000 nM 15%

O=C(O)COC(=O)Cc1ccccc1Nc1c(Cl)cccc1Cl [aceclofenac]
inactive: 1 nM 0.39% | 8.33 nM 0.9% | 100 nM 0.17% | 833.33 nM -0.85% | 10000 nM 0.58%

Nc1nc2ccc(OC(F)(F)F)cc2s1 [riluzole]
inactive: 1 nM -0.39% | 8.33 nM -3.06% | 100 nM 0.81% | 833.33 nM 3.82% | 10000 nM 1.88%

OC[C@H]1NC[C@@H](O)[C@@H](O)[C@@H]1O [1-deoxymannojirimycin]
inactive: 1 nM -5.76% | 8.33 nM 0.14% | 100 nM -0.54% | 833.33 nM 1.33% | 10000 nM -0.79%

O=C(Nc1ccc(Br)cc1)c1cc(Br)cc(Br)c1O [tribomsalan]
inactive: 1 nM -1.03% | 8.33 nM -3.93% | 100 nM -1.03% | 833.33 nM -0.02% | 10000 nM 6.65%
